Test results taken from ChEMBL document CHEMBL3988442, “University of Dundee, Small-Polar-MMV Screening Library” (2021).
Screen size: about 69,000 compounds; about 1,000 (1.4%) showed an effect of 50% or more. Only a selection was taken, and strong results are over-represented in it overall.

System: Leishmania donovani
Assay: Leishmania intramacrophage assay
Format: functional, organism-based
Set-up: scale not given: in the data most compounds retested in dose-response had high values

CC(C)c1n[nH]c(C(=O)Nc2ccncc2)c1Br
Percent Effect (30 µM, 30.03 µM): 62.71%

COc1ccncc1NC(=O)c1[nH]nc(C(C)C)c1Br
Percent Effect (30.3 µM, […]): 16.78%

CC(C)c1n[nH]c(C(=O)NC(C)c2ccncc2)c1Br (centres undefined)
Percent Effect (30 µM): 13.54%

NC1CCCCN(Cc2cc(-c3ccccc3OC(F)(F)F)no2)C1 (centres undefined)
Percent Effect (30.3 µM, […]): 99.07%

OC1COCCN(Cc2cc(-c3ccccc3OC(F)(F)F)no2)C1 (centres undefined)
Percent Effect (30.3 µM, […]): -21.47%

N[C@@H]1CCN(Cc2cc(-c3ccccc3OC(F)(F)F)no2)C[C@H]1O
Percent Effect (30.3 µM, […]): 12.53%

COc1ccc(C)cc1CN1CCC(c2cc3ncccc3cn2)CC1.Cl
Percent Effect (30.3 µM, […]): 41.3%

CS(=O)(=O)N1CCC(C(=O)Nc2nnc(C(F)(F)F)[nH]2)CC1
Percent Effect (30.3 µM, […]): 1.048%

COC[C@@H]1CCCN1C(=O)c1cc(-c2ccc(OC)cc2)n[nH]1
Percent Effect (30.3 µM, […]): 15.18%

Cc1nnc(CN(C)S(=O)(=O)c2ccc(Br)cc2Cl)n1C
Percent Effect (30.3 µM, […]): 25.06%

O=c1cc(CN(Cc2ccco2)C2CC2)nc2ccc(Br)cn12
Percent Effect (30.3 µM, […]): 12.01%

CN(Cc1nnc2n1CCC2)S(=O)(=O)c1cc(Br)ccc1Br
Percent Effect (30.3 µM, […]): 22.5%

CN1CCC(N(Cc2ccco2)S(=O)(=O)c2cc(Br)ccc2Br)CC1
Percent Effect (30.3 µM, […]): 95.6%

CN1CCC(N(Cc2ccco2)S(=O)(=O)c2ccc(Br)cc2Cl)CC1
Percent Effect (30.3 µM, […]): 87.02%

CN1CCC(N(Cc2ccco2)S(=O)(=O)c2ccc(Cl)cc2)CC1
Percent Effect (30.3 µM, […]): 24.1%

Cc1ccc(NCCCNC(=O)C2CCCN(Cc3ccco3)C2)nc1 (centres undefined)
Percent Effect (30.3 µM, […]): -17.24%

Cc1nc(CN(C)c2nccc(C(F)(F)F)n2)cs1
Percent Effect (30.3 µM, […]): 5.886%

Cc1cnn(CCNc2nc(C)cc(N(C)C)n2)c1
Percent Effect (30.3 µM, […]): -24.91%

COCCN1CCC(NC(=O)C/C=C/c2ccc(C(C)C)cc2)CC1
Percent Effect (30.3 µM, […]): 51.69%

CC(C)c1ccc(/C=C/CC(=O)NC2CCN(C(N)=O)CC2)cc1
Percent Effect (30.3 µM, […]): -5.908%

CC(C)c1ccc(/C=C/CC(=O)NC2CCN(C(N)=O)C2)cc1 (centres undefined)
Percent Effect (30.3 µM, […]): 6.492%

O=C(CC1CC1)N1CCN(Cc2ccncc2)c2ncccc2C1.O=C(O)C(F)(F)F.O=C(O)C(F)(F)F
Percent Effect (30.3 µM, […]): -1.398%

CCc1cc(C(=O)N2CCC3(CCCN(CC4CC4)C3=O)C2)cs1 (centres undefined)
Percent Effect (30.3 µM, […]): 12.28%

O=C1NCCCc2c1oc1ccc(O)c(CN3CCOCC3)c21
Percent Effect (30.3 µM, […]): 56.93%

Oc1ccc2oc3c(c2c1CN1CCOCC1)CCCC3
Percent Effect (30.3 µM, […]): 27.1%

NC(=O)C1CN(Cc2c(O)ccc3oc4c(c23)CCCC4)CCO1 (centres undefined)
Percent Effect (30.3 µM, […]): 24.24%

CN1CCOC(CNCc2csc(C3CCCC3)n2)C1 (centres undefined)
Percent Effect (30 µM): 13.96%

CN1CCOC(CNCc2csc(C3CCCCC3)n2)C1 (centres undefined)
Percent Effect (30 µM): 56.43%

Cc1nc(CNCC2CN(C)CCO2)cs1 (centres undefined)
Percent Effect (30 µM, 30.03 µM): 33.12%
